Source: PubChem (National Center for Advancing Translational Sciences (NCATS))
Sampled rows, rich in hits. Any-hit rate of the full collection: about 11%.
HCV inh: blocks hepatitis C virus | Huh7.5.1 HCVcc-Cre infection, luciferase reporter, 44 h | Potency, µM (top dose mostly 41.8 µM), without a hit: top-dose activity change, negative = inhibition, most hits filed as inhibitors | 340,000 compounds, 3.4% hits | AID 651820; further: on the % scale 0 is the no-effect control and ±100 the full control effect
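Antiviral activity was scored by luciferase reporter output from cells infected with HCVcc-Cre (~0.5 moi) in presence of compound, 44 h infection period, cells seeded 1,000/well 4 h prior.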
Pf growth 96h: P. falciparum growth inhibition at 96 hour, primary screen for plastid delayed-death inhibitors. Potency, µM (top dose mostly 28.7 µM), without a hit: top-dose activity change, negative = inhibition, most hits filed as inhibitors. 320,000 compounds, 6.9% hits. P. falciparum luciferase reporter growth, 96 h; further: on the % scale 0 is the no-effect control and ±100 the full control effect
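Luminescence readout: decreased luciferase signal marks inhibited growth of reporter-expressing P. falciparum in infected red cells (2% hematocrit, 0.05% parasitemia final), exposed to compound two generations (96 h, 37 C, 5% CO2).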
Pf growth 48h: P. falciparum growth inhibition at 48 hours (one generation) | AID 504832 | P. falciparum luciferase growth in erythrocytes, 48 h | Potency, µM (titrated, usually from 28.7 µM), for inactives: at the top dose activity change, negative = inhibition, hits mostly inhibitors | 310,000 compounds, 5.9% hits; further: on the % scale 0 is the no-effect control and ±100 the full control effect
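Parasite viability was followed by luminescence of a genomically integrated firefly luciferase. Cultures held 0.1% parasitemia at 2% hematocrit (final), incubated under 5% CO2 at 37 C.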
Vaccinia Venus: inhibitors of vaccinia virus (Venus reporter); Vaccinia virus Venus reporter expression, fluorescence; Potency, µM (highest dose often 36.5 µM), for inactives: at the top dose activity change, negative = inhibition, usual class: inhibitors; 330,000 compounds, 0.46% hits; calls by dose curve; tested in A549 cells; further: on the % scale 0 is the no-effect control and ±100 the full control effect; nearly all actives have a fitted effect of over 30% in size
NS1 inh: influenza NS1 inhibition; 270,000 compounds, 0.4% hits; Potency, µM (series often up to 46.1 µM), for inactives: top-dose activity, positive = more growth; calls by dose curve; further: actives are rising curves; nearly all actives have a fitted effect of over 50% in size
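Compounds were scored for reversing the slow growth caused by influenza A NS1 in S. cerevisiae, measured by optical density at 600 nm. Assay medium contained 2% galactose at pH 6.0; NS1-free yeast of the same strain were the positive control.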
VACV mCherry inh: inhibitors of vaccinia virus infection (mCherry reporter signal). Vaccinia virus mCherry reporter infection, fluorescence. Potency, µM (top dose mostly 36.5 µM), inactives show at the top dose activity change, negative = inhibition, actives largely listed as inhibitors. 310,000 compounds, 0.63% hits; calls by dose curve; tested in A549 cells; further: on the % scale 0 is the no-effect control and ±100 the full control effect; nearly all actives have a fitted effect of over 35% in size
Numbers without * were called inactive; i = inactive; ? = inconclusive; nt = not tested or not shown. Unless noted, the call rests on the fitted dose curve; in most records, active means well fitted inhibition curve with a large enough effect; inconclusive means small, poorly fitted or top-dose-only effect, or another doubt; inactive means no such curve, though single readings can be large or run the other way. Potency means the concentration at half of the fitted maximal effect.

SMILES	HCV inh	Pf growth 96h	Pf growth 48h	Vaccinia Venus	NS1 inh	VACV mCherry inh
c1ccc(CNCCc2c[nH]c3ccccc23)cc1	-10%	-1%	-6%	nt	9%	nt
Cc1ccccc1-c1nc(C(=O)NCC2CCCO2)cc2c1[nH]c1ccccc12 (configuration not stated)	?	12µM*	?	-21%	-34%	?
C=CCn1c2ccccc2c(=O)c2cc(C#CC3(O)CCCCC3)ccc21	10µM*	?	142%	?	-6%	-17%
Cn1c(C(=O)N2CCCC(C(=O)NCc3ccc4c(c3)OCO4)C2)cc2sccc21 (configuration not stated)	?	-3%	nt	-23%	-15%	-1%
Nc1c(CC(=O)O)cccc1C(=O)c1ccc(Br)cc1	nt	-3%	-1%	nt	nt	nt
C=CCN(c1ccccc1OC)S(=O)(=O)c1cccc(C(=O)OCC(=O)c2c[nH]c3ccccc23)c1	?	4.7µM*	?	-24%	-27%	-16%
Cc1ccc(C(=O)N/N=C/c2cccnc2)cc1Cl	nt	nt	nt	-11%	nt	-2%
O=C(CNC(=O)c1cccs1)N=Nc1c(O)[nH]c2ccc(Br)cc12	-5%	17%	30%	-23%	13%	-26%
Cc1cnc(NC(=O)c2cc3c(C)nn(Cc4ccccc4Cl)c3s2)s1	?	13µM*	7.4µM*	nt	7%	nt
CN(C(=O)COC(=O)CNC(=O)C12CC3CC(CC(C3)C1)C2)C1CCS(=O)(=O)C1 (configuration not stated)	28%	48%	11%	-4%	-6%	-12%
O=C(c1cnn2c(C(F)F)cc(C3CC3)nc12)N1CCc2ccccc2C1	8.9µM*	24%	-23%	-24%	-48%	nt
Cc1ccccc1NC(=O)CSc1nc(N)c2c3c(sc2n1)CSC(C)(C)C3	?	?	-24%	?	27%	-21%
CC(OC(=O)CNS(=O)(=O)c1ccc(C#N)cc1)C(=O)Nc1cccc(C#N)c1 (configuration not stated)	7%	-18%	-3%	-10%	nt	i
COc1cc(CNc2ccc3[nH]c(=O)[nH]c3c2)ccc1OCc1cccc(C)c1	6.3µM*	-4%	0%	?	6%	?
CC(=O)Nc1ccc(C2Nc3cc(C)c(C)cc3NC3=C2C(=O)CC(C)(C)C3)cc1 (configuration not stated)	0%	8.3µM*	6%	nt	-20%	nt
CCCc1c(C(=O)N/N=C(\C)c2cc(C)sc2C)nnn1-c1nonc1N	nt	nt	nt	-20%	nt	i
CN(Cc1ccc(F)cc1)C(=O)c1cccc(S(=O)(=O)N2CCN(c3ccccc3)CC2)c1	13µM*	?	9.3µM*	-26%	nt	-26%
CC1CCN(c2ccc3c(c2)S(=O)(=O)c2cccc(C(=O)NCc4cccc(F)c4)c2C3=O)CC1	-3%	37%	-16%	33%	nt	-16%
O=C(CCS(=O)(=O)c1ccccc1)Nc1nc(-c2ccccn2)cs1	?	nt	nt	?	nt	10µM*
CCCCc1cc(=O)oc2cc(OCC(=O)N3C[C@H]4C[C@@H](C3)c3cccc(=O)n3C4)ccc12	2%	8.3µM*	11%	-2%	5%	9%
COc1cccc(C(=O)Nc2ccc(-c3nnc(-c4ccco4)o3)cc2)c1	-19%	?	4.7µM*	?	1%	nt
COc1ccccc1NC(=O)Nc1nc(CC(=O)NC2CCCC2)cs1	?	?	?	-24%	nt	-3%
CNC(=S)N/N=C/c1c(C)cccc1Cl	-9%	13µM*	8%	-19%	-3%	-8%
Cc1c(Cl)sn(-c2ccc(Cl)cc2)c1=O	2.5µM*	?	?	?	-57%	?
N#Cc1ccc(NC(=S)NC(=O)C2CC2)cc1	nt	nt	nt	-9%	nt	i
SMILES	HCV inh	Pf growth 96h	Pf growth 48h	Vaccinia Venus	NS1 inh	VACV mCherry inh
CCCn1nc(NC(C)=O)c2cc3cccc(C)c3nc21	11µM*	8%	-8%	nt	4%	nt
Nc1nc(-c2ccccc2)c(N=Nc2ccccc2Cl)s1	11µM*	?	?	?	2%	-28%
N#Cc1ccc(-c2nc3ccc(Br)cc3c(=O)n2O)cc1	19%	3%	-5%	nt	-88%	nt
O=C(O)c1cc(S(=O)(=O)N2CCN(C(c3ccccc3)c3ccccc3)CC2)ccc1Cl	2%	9.3µM*	12µM*	0%	7%	-11%
CSc1nnc([C@@H](N)Cc2ccccc2)o1	6%	?	-2%	nt	-8%	nt
CCCc1nc(C)c2c(=O)[nH]c(-c3cc(S(=O)(=O)N4CCN(CC)CC4)ccc3OCC)nn12	11%	7.6µM*	?	-16%	nt	-7%
Cc1ccc(CN(C)C(=O)c2cccc(S(=O)(=O)N3CCN(c4ccccc4)CC3)c2)cc1	?	nt	nt	-10%	nt	-28%
Cc1ccc(-c2csc(NC(=O)c3cccc(S(=O)(=O)N4CCN(C)CC4)c3)n2)cc1	?	7.4µM*	10%	-5%	-31%	-11%
C=CCN(CC(=O)NCC1CCCO1)C(=O)CCC(=O)Nc1cc(C)on1 (configuration not stated)	20%	?	26%	-3%	-1%	i
O=C(CN1CCN(CC(=O)Nc2ccccc2Cc2ccccc2)CC1)Nc1ccccc1Cl	?	13µM*	?	-7%	1%	-14%
O=C(NCCCc1ccccc1)C1CC(=O)N(c2ccc3c(c2)OCCO3)C1 (configuration not stated)	0%	-4%	7%	nt	-8%	nt
CCN(Cc1ccncc1)C(=O)c1ccccc1NS(=O)(=O)c1ccc(F)cc1	22%	38%	9%	-6%	nt	i
Cn1c(Oc2ccncc2)nc2cc(-c3ccsc3)sc2c1=O	nt	nt	nt	?	nt	-26%
N#C/C(=C/c1cccnc1)c1ccccc1	?	59%	11%	-7%	-37%	-24%
O=C(Cn1cnc2ccccc21)NC(c1ccccc1)c1ccccc1	-18%	3.7µM*	4.1µM*	nt	4%	nt
Cc1cc(C)c(S(=O)(=O)Oc2ccccc2[N+](=O)[O-])c(C)c1	10µM*	nt	nt	-27%	nt	?
CCOC(=O)C1CCN(C(=O)C(=O)c2cn(CC(=O)N3CCCCCC3)c3ccccc23)CC1	-26%	10µM*	12µM*	-11%	18%	i
COc1ccc(CNC(=O)C/C(C)=N/NC(=O)COc2ccc(Br)cc2)cc1	13%	39%	29%	-8%	1%	-6%
CCO[C@@H]1OC(C(=O)NCc2ccccc2)=C[C@H](c2cn(C(C)=O)c3ccccc23)[C@H]1CCCO	-20%	4.1µM*	5.2µM*	-27%	5%	-12%
COc1ccc2c(c1OC)C[N+]1([O-])CCc3cc4c(cc3C1C2)OCO4 (configuration not stated)	8%	4.1µM*	?	2%	-1%	i
